3T3 cytotox: cytotoxic compounds in NIH 3T3 cells. NIH 3T3 viability, CellTiter-Glo ATP luminescence, 48-72 h. Potency, µM (titrated, usually from 96.7 µM), for inactives: at the top dose activity change, negative = cytotoxicity, hits mostly inhibitors. 94,000 tested, 4.3% active. AID 1345082; further: nearly all actives have a fitted effect of over 55% in size
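NIH 3T3 cells at 400 cells/well received 23 nL of compound by pintool and were incubated 48 or 72 h at 37 °C. Viability was read as ATP-coupled CellTiter-Glo luminescence.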
FLuc inh: Photinus pyralis luciferase inhibition. 76,000 tested, 2.5% active. Potency, µM (titrated, usually from 115 µM), most hits filed as inhibitors. purified P. pyralis luciferase, luminescence, biochemical. P08659; further: nearly all actives have a fitted effect of over 65% in size
Target sequence (P08659 whole entry, looked up): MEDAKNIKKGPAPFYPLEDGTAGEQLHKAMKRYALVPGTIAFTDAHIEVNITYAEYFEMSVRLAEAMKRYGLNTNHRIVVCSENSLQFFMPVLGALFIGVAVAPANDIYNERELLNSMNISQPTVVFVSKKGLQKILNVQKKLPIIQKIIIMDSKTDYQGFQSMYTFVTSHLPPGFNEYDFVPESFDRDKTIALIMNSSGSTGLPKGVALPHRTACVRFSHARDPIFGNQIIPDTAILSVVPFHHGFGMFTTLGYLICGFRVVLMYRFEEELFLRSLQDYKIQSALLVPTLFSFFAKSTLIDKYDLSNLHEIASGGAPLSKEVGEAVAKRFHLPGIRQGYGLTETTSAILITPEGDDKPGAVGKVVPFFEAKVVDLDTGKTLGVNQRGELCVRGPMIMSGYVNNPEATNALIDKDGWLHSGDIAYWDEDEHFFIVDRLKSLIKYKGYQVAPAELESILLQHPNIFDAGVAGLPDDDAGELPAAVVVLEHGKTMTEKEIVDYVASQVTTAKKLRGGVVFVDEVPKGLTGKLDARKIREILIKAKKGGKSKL
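Biochemical qHTS: compound (6-point titration) added to 10uM D-luciferin plus 10uM ATP in Tris acetate pH 7.5 buffer with Mg, Tween-20 and BSA, then purified enzyme at 10nM; light output imaged.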
hNpr1 antagonist: human Npr1 receptor antagonism; P16066; HEK293 hNpr1 GloSensor cGMP, ANP-stimulated luminescence; Potency, µM (doses to about 46.3 µM), for inactives: at the top dose activity change, negative = inhibition, actives largely listed as inhibitors; 76,000 tested, 1.6% active; AID 1347048; calls by dose curve; further: nearly all actives have a fitted effect of over 60% in size
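Compound pre-incubated 30 min at room temperature on GloSensor-loaded HEK293 cells stably carrying hNpr1 and the pGS-40F cGMP biosensor. Stimulation uses hNppA at 0.1 nM final; luminescence is taken at baseline and 20 min post-agonist.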
HEK cytotox: HEK 293 cell cytotoxicity | HEK 293 viability, ATP luminescence (CellTiter-Glo), 48-72 h | Potency, µM (doses to about 115 µM), for the others: at the highest dose activity change, negative = cytotoxicity, hits mostly inhibitors | 94,000 tested, 6.6% active | AID 1345083; further: nearly all actives have a fitted effect of over 60% in size
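Viability of HEK 293 cells, plated at 250 cells/well, was judged by cellular ATP after compound treatment for 48 or 72 hr. Luminescence was imaged 10 min after CellTiter-Glo addition at room temperature.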
* hit, by the source's call; [ ] = remark or other dose. Hits are enriched below; roughly 11% of the tested compounds scored in any of these assays. Unless noted, the call rests on the fitted dose curve; in most records, active means well fitted curve in the direction sought with a large enough effect; inconclusive means small, poorly fitted or top-dose-only effect, or another doubt; inactive means no such curve, though single readings can be large; an effect the other way counts as inactive or inconclusive. On the % scale 0 is the no-effect control and ±100 the full control effect; potency means the concentration at half of the fitted maximal effect.

For O=C(Cc1cccc(F)c1)N1CCN(C2CCN(Cc3cccnc3)C2=O)CC1 (stereo not given) the results were 3T3 cytotox 3.5%, FLuc inh inactive, hNpr1 antagonist -3.4% and HEK cytotox inactive.
Screening O=C1N(c2ccccn2)C[C@H]2CN(Cc3ccc(F)cc3)CCN12 returned 3T3 cytotox -29.5%[138 µM], FLuc inh 25.1µM*, hNpr1 antagonist -18.0%[70.6 µM] and HEK cytotox -25.6%[172 µM].
Screening C=C[C@H]1CN2CC[C@H]1C[C@@H]2CNC(=O)C1CC1 returned 3T3 cytotox 2.2%[230 µM], FLuc inh inactive, hNpr1 antagonist 2.8%[70.6 µM] and HEK cytotox inactive.
Screening COc1cc2c(cc1Oc1ccccc1)NC(=O)C21CCN(c2ncccn2)CC1 returned 3T3 cytotox 79.4µM*, FLuc inh inactive, hNpr1 antagonist -30.3%[70.6 µM] and HEK cytotox inconclusive.
`COc1cc2c(cc1OCc1ccncc1)NC(=O)C21CCN(C(=O)C2CCC2)CC1` gave 3T3 cytotox inconclusive, FLuc inh inactive, hNpr1 antagonist 0.2%[70.6 µM] and HEK cytotox inconclusive.
Screening CC(C)(O)c1cn(C[C@H]2C[C@@H]3CCN2C[C@@H]3C(=O)NCc2ccc(F)cc2)nn1 returned 3T3 cytotox -11.2%[174 µM], FLuc inh inactive, hNpr1 antagonist 4.4%[70.6 µM] and HEK cytotox -7.5%[172 µM].
`Cn1nc(C2CCCC2)cc1[C@H]1CN2CC[C@H]1C[C@@H]2CNS(=O)(=O)c1ccccc1` gave 3T3 cytotox 112µM*, FLuc inh inactive, hNpr1 antagonist 0.1%[70.6 µM] and HEK cytotox 100µM*.
Screening c1cc(CC2CN3CCCC3CN2)cs1 (stereo not given) returned 3T3 cytotox inactive and HEK cytotox inactive.
For Cn1nc(-c2ccc3ccccc3c2)cc1[C@H]1CN2CC[C@H]1C[C@@H]2CNC(=O)Nc1ccccc1 the results were 3T3 cytotox 20µM*, FLuc inh inactive, hNpr1 antagonist 0.2% and HEK cytotox inconclusive.
O=C(CCc1nc2ccccc2s1)N1[C@H]2CC[C@@H]1c1cnc(-c3ccccc3)nc1C2 was read as 3T3 cytotox -20.6%, FLuc inh inactive, hNpr1 antagonist -22.1% and HEK cytotox inconclusive.
For COc1ccc(-c2cc([C@H]3CN4CC[C@H]3C[C@@H]4CNC(=O)Nc3ccccc3)n(C)n2)cc1OC the results were 3T3 cytotox inconclusive, FLuc inh inactive, hNpr1 antagonist -1.2% and HEK cytotox inconclusive.
`COc1ccc(-c2cc([C@H]3CN4CC[C@H]3C[C@@H]4CNC(=O)Nc3ccccc3)n(C)n2)cc1` gave 3T3 cytotox 79.4µM*, FLuc inh inactive, hNpr1 antagonist 1.8% and HEK cytotox inconclusive.
`Cn1nc(C2CCCCC2)cc1[C@H]1CN2CC[C@H]1C[C@@H]2CNC(=O)c1cccs1` gave 3T3 cytotox inconclusive, FLuc inh inactive, hNpr1 antagonist -2.4%[70.6 µM] and HEK cytotox 100µM*.
COCC(=O)N1[C@H]2CC[C@@H]1c1cnc(-c3ccc(F)cc3)nc1C2 was read as 3T3 cytotox -13.0%, FLuc inh inactive, hNpr1 antagonist 1.0% and HEK cytotox inconclusive.
For COc1ccc(S(=O)(=O)NC[C@H]2C[C@@H]3CCN2C[C@@H]3CN2CCOCC2)cc1 the results were 3T3 cytotox -1.2%[174 µM], FLuc inh inactive, hNpr1 antagonist -2.2%[70.6 µM] and HEK cytotox 0.2%[172 µM].
`CCOC(=O)[C@H]1CN(C(=O)c2ccc3c(c2)OCO3)[C@]2(C)C(=O)N(C)c3ccccc3[C@H]12` gave 3T3 cytotox -19.1% and HEK cytotox inconclusive.
O=C(CCc1nc2ccccc2[nH]1)N1[C@H]2CC[C@@H]1c1cnc(-c3ccc(F)cc3)nc1C2 was read as 3T3 cytotox -12.6%, FLuc inh inactive, hNpr1 antagonist -2.0% and HEK cytotox -28.2%.
`CCNC(=O)NC[C@H]1C[C@@H]2CCN1C[C@@H]2c1cc(-c2ccc3ccccc3c2)nn1C` gave 3T3 cytotox 31.6µM*, FLuc inh inactive, hNpr1 antagonist 1.9%[70.6 µM] and HEK cytotox 39.8µM*.
CN1CCN(C(=O)Cc2c[nH]c3ncc(-c4ccc(CO)cc4)cc23)CC1 was read as 3T3 cytotox 25.1µM*, FLuc inh inactive, hNpr1 antagonist -0.1%[70.6 µM] and HEK cytotox inconclusive.
COc1cc2c(cc1OCc1ccncc1)NC(=O)C21CCN(CC2CC2)CC1 was read as 3T3 cytotox 100µM*, FLuc inh inactive, hNpr1 antagonist 6.2%[70.6 µM] and HEK cytotox -22.7%[172 µM].
Cc1ccccc1C(=O)N1CCC2(CC1)c1nccn1-c1ccccc1CN2CC(C)C was read as 3T3 cytotox inconclusive, FLuc inh inactive, hNpr1 antagonist -25.7% and HEK cytotox 44.7µM*.
Cc1nc(-c2ccc(C(F)(F)F)cc2)cc([C@H]2CN3CC[C@H]2C[C@@H]3CNC(=O)C(C)(C)C)n1 was read as 3T3 cytotox 20µM*, FLuc inh inactive, hNpr1 antagonist -0.4% and HEK cytotox 39.8µM*.
`CC(C)CCN1CCC2(CC1)CC(c1cccnc1)=NO2` gave 3T3 cytotox -0.5%[138 µM], FLuc inh inactive, hNpr1 antagonist 31.1%[70.6 µM] and HEK cytotox -4.3%[172 µM].
CC[C@H]1CN2CC[C@H]1C[C@@H]2CN(Cc1ccc(SC)cc1)Cc1ccc(SC)cc1 was read as 3T3 cytotox 10µM*, FLuc inh inactive, hNpr1 antagonist -14.2%[70.6 µM] and HEK cytotox 7.08µM*.
`COc1cc2c(cc1OCc1ccccc1)N([S+](=O)([O-])c1ccc3c(c1)CCO3)CC21CCN(C)CC1` gave 3T3 cytotox inconclusive, FLuc inh inactive, hNpr1 antagonist -9.1% and HEK cytotox inconclusive.
For O=C1NC2(CCN(Cc3ccncc3)C2)OCc2ccccc21 (stereo not given) the results were 3T3 cytotox -20.3%[138 µM], FLuc inh inactive, hNpr1 antagonist 14.8%[70.6 µM] and HEK cytotox -19.5%[172 µM].
For CC(C)NC(=O)OC[C@H]1C[C@@H]2CCN1C[C@@H]2c1cc(C2CCCC2)nc(-c2ccncc2)n1 the results were 3T3 cytotox 28.2µM*, FLuc inh inactive, hNpr1 antagonist -22.6% and HEK cytotox 22.4µM*.
`COc1ccccc1-c1cc([C@H]2CN3CC[C@H]2C[C@@H]3COC(=O)NC(C)C)nc(C)n1` gave 3T3 cytotox 44.7µM*, FLuc inh inactive, hNpr1 antagonist -3.7%[70.6 µM] and HEK cytotox inconclusive.
For COc1cc2c(cc1OCc1ccccc1)NC(=O)C21CCN(Cc2cccc(O)c2)CC1 the results were 3T3 cytotox 22.4µM*, FLuc inh inconclusive, hNpr1 antagonist 1.2% and HEK cytotox 35.5µM*.
For COCC(=O)NC[C@H]1C[C@@H]2CCN1C[C@@H]2c1cc(-c2ccc3ccccc3c2)nn1C the results were 3T3 cytotox 35.5µM*, FLuc inh inconclusive, hNpr1 antagonist -1.0%[70.6 µM] and HEK cytotox 50.1µM*.
NC(=O)c1ccc(N2CC3CCC(C2)N3CC(F)(F)F)nn1 was read as 3T3 cytotox inactive and HEK cytotox 3.8%.
Cc1nc(-c2ccc(C(F)(F)F)cc2)cc([C@H]2CN3CC[C@H]2C[C@@H]3CNC(=O)N2CCOCC2)n1 was read as 3T3 cytotox inconclusive, FLuc inh inactive, hNpr1 antagonist 2.5% and HEK cytotox inconclusive.
Screening CN1CCN(C(=O)Cc2c[nH]c3ncc(-c4ccc(F)c(Cl)c4)cc23)CC1 returned 3T3 cytotox 28.2µM*, FLuc inh inactive, hNpr1 antagonist -15.8%[70.6 µM] and HEK cytotox 79.4µM*.

Screening data as filed in PubChem BioAssay.
